# Test results as given in PubChem BioAssay AID463190 (Sanford-Burnham Center for Chemical Genomics, 2010).
# About 7,300 (2.2%) of roughly 330,000 compounds were called active. This is one part of a sample in which actives are shown more often than they occur. Values without a mark were called inactive.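 The calls were made as follows: active = inhibition of at least 40%; inactive = the rest.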
# Test: growth inhibition of tim10-1 ts yeast – luminescence, uHTS, primary screen (AID 463190);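 also: mutant grown at 25 °C; 0% = DMSO wells with yeast and 100% = wells holding no yeast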
# Details: S. cerevisiae tim10-1 ts strain growth, BacTiter-Glo, 24 h; at 20 µM; active compounds read high
row,Structure (SMILES),inhibition
1,COc1ccc(NC(=O)CNC(=O)Cc2ccccc2)cc1OC,-6.35%
2,COc1cccc(NC(=S)N(CCc2c(C)[nH]c3ccccc23)Cc2ccco2)c1,32.4%
3,O=C(NCc1ccncc1)c1ccc(NS(=O)(=O)c2cccc([N+](=O)[O-])c2)cc1,-9.55%
4,CCC(C)Cn1c(O)cc2nn(-c3nc4ccccc4s3)c(=O)c-2c1C (stereo unspecified),0.194%
5,COc1ccc(Nc2cc(=O)n(-c3ccccc3)c3c2c(=O)n(C)c(=O)n3C)cc1,14.6%
6,CCN1CCN(C(c2cccnc2)c2cc(Cl)c3cccnc3c2O)CC1 (stereo unspecified),50.7% (active)
7,O=C(Nc1nnc(-c2ccccc2)o1)c1cc(-c2cccs2)nc2ccccc12,48.6% (active)
8,C=CCC1(CC=C)CCCN1C(=O)CC1C(=O)NCCN1Cc1ccccc1OC (stereo unspecified),7.02%
9,CCOc1ccc(NC(=O)c2ccc(NC(=O)CN3C(=O)C(=O)N(CC(C)C)C3=O)cc2)cc1,2.57%
10,OC1CCCN(c2ncnc3c2nnn3Cc2c(F)cccc2Cl)C1 (stereo unspecified),14.9%
11,CN(C)CCN(C(=O)C1CCCCC1)c1nc2cc3c(cc2s1)OCO3,16.1%
12,C=CCn1c(SCc2c(C)noc2C)nc2sc3c(c2c1=O)CCC(C)C3 (stereo unspecified),-4.33%
13,Cc1oc2cc([N+](=O)[O-])c(O)c([N+](=O)[O-])c2c1C(=O)c1ccc(Br)cc1,25%
14,COc1ccc(Oc2cn[nH]c2-c2ccc(OC)cc2O)cc1,50.1% (active)
15,CCOC(=O)C(Cc1ccccc1)NC(=O)CCC(=O)c1ccc(OC)cc1 (stereo unspecified),23.1%
16,CCCCCC1CCC(c2nnc(SCC(C)=O)o2)CC1 (stereo unspecified),42.3% (active)
17,CC(=O)N1CCN(CC(=O)Nc2ccc(SC(F)F)cc2)CC1,-0.192%
18,O=C(NNC(=S)NC(=O)c1cn(-c2ccccc2)nc1-c1ccccc1)c1ccncc1,13.6%
19,O=C(CSc1nnc(CN2CCCC2)n1-c1ccc(F)cc1)c1ccc2c(c1)OCO2,14.8%
20,C[C@@H](NC(=O)[C@@H]1Cc2ccccc2CN1)C(=O)NC1CCCC1,5.23%
21,NC(=O)c1ccc(CN2CCC(Cc3ccccc3)CC2)cc1,-11.2%
22,Cn1c(C(=O)N2CCCC(C(=O)NCc3ccccc3)C2)cc2sccc21 (stereo unspecified),-2.21%

row,Structure (SMILES),inhibition
1,N#Cc1cccc(NC(=O)C2CCCN(C(=O)c3ccc(Cl)cc3)C2)c1 (stereo unspecified),7.79%
2,CCN(C(=O)COC(=O)c1ccccc1O)c1cccc2ccccc12,24.2%
3,COc1ccc(C(=O)Nc2ccc(-n3nncc3C(C)(C)C)cc2)cc1,44% (active)
4,Cc1ccc(NC(=O)COC(=O)CCc2nc3ccccc3n2-c2ccccc2)c(C)c1,10.3%
5,O=[N+]([O-])c1ccc(N2CCN(c3ccc(O)cc3)CC2)c(Cl)c1,40.3% (active)
6,Cc1ccc(Oc2ccc3c(c2)C(=O)N(c2cccc4cccnc24)C3=O)cc1,18.3%
7,CN1CCN(c2ccccc2NC(=O)COc2ccc(C3CCCCC3)cc2)CC1,42.9% (active)
8,COc1cc(SC)ccc1C(=O)NNC(=O)C1COc2ccccc2O1 (stereo unspecified),5.41%
9,Oc1ccccc1CN1CCN(C(c2ccccc2)c2ccccc2)CC1,24.4%
10,O=C(O)C1CCN(c2ccc([N+](=O)[O-])cc2[N+](=O)[O-])CC1,4.89%
11,C[C@H](CO)N1C[C@H](C)[C@@H](CN(C)S(=O)(=O)c2ccc(F)cc2)Oc2c(NC(=O)Nc3ccccc3)cccc2C1=O,-4.64%
12,Oc1c(Cl)cc(Cl)c(Cl)c1Cc1c(O)c(Cl)cc(Cl)c1Cl,91% (active)
13,CNC(=S)NNC(=O)c1oc2nc(-c3ccccc3)cc(-c3ccco3)c2c1N,18.1%
14,COc1ccc([N+](=O)[O-])cc1-c1nc2ccccc2nc1-c1ccccc1,38.3%
15,COCC1CCN(C(=O)C2CCC(=O)N(CC3CCCCC3)C2)CC1 (stereo unspecified),-9.11%
16,CCOC(=O)c1[nH]cnc1C(=O)Nc1ccccc1C,11.6%
17,COc1ccccc1N1CCN(C(=O)c2cc(=O)c3cc(C)ccc3o2)CC1,36.5%
18,C/C(=N/NC(=O)c1cc(Cl)ccc1O)C12CC3CC(CC(C3)C1)C2,50.7% (active)
19,COc1ccc(C(=O)COC(=O)c2ccc([N+](=O)[O-])s2)cc1OC,57.9% (active)
20,CSc1cc(C)n(-c2ccccc2C)c(=S)c1C(C)=O,-13.6%
21,CCn1cc(CNC(=O)c2cc([N+](=O)[O-])c(C)c([N+](=O)[O-])c2)cn1,14.3%
22,COc1ccc(C(=O)NC(=S)N2CCNC(=O)C2CC(=O)OC(C)C)cc1 (stereo unspecified),-10.3%

row,Structure (SMILES),inhibition
1,COc1ccc(NC(=O)/C(Cl)=C(/Cl)S(=O)Cc2ccc(C)cc2)cn1 (stereo unspecified),30.1%
2,C#CCCCc1nc2ccccc2c(=O)n1N,6.38%
3,Fc1ccccc1-c1cc2cc3c(cc2cn1)OCO3,-19.8%
4,COc1ccccc1Nc1ncnc2c1oc1ccccc12,3.5%
5,Cc1ccccc1OCC(=O)NCC(=O)OCC(=O)c1ccc2ccccc2c1,18.3%
6,Cc1noc(C)c1CCC(=O)N1CCCC(CO)(Cc2ccccc2)C1 (stereo unspecified),-14.1%
7,Cc1cccc(C)c1NC(=O)CN(C)C(=O)CCC(=O)c1ccccc1,9.26%
8,COc1ccc(-c2cc3ncccc3cn2)cc1,8.87%
9,Cc1cc(NC(=O)CCS(=O)(=O)c2ccc(F)cc2)no1,-5.29%
10,COc1ccc(C(=O)c2c(C)oc3cc([N+](=O)[O-])c(O)c([N+](=O)[O-])c23)cc1,12.5%
11,CCN(c1ccccc1)S(=O)(=O)c1ccc2[nH]c(=O)[nH]c2c1,11.5%
12,CCOC(=O)C1=C(CSc2nccn2C)NC(=O)NC1c1ccc(OC)cc1 (stereo unspecified),15.6%
13,N/C(=N\OC(=O)c1cc(-c2ccccc2)nc2ccccc12)c1ccncc1,57.4% (active)
14,COc1ccc(N(CC(=O)N/N=C/c2cccs2)S(=O)(=O)c2ccc(OC)c(OC)c2)cc1,11.7%
15,CNC(=O)c1csc(Cc2c(Cl)sc3ccc(Cl)cc23)n1,41.4% (active)
16,COCCN(C(=O)COC(=O)Cc1cccc(OC)c1)c1c(N)n(Cc2ccccc2)c(=O)[nH]c1=O,0.462%
17,C#CCN1C(=O)C(O)(CC(=O)c2cc(OC)ccc2OC)c2ccccc21 (stereo unspecified),41.9% (active)
18,COc1cccc(CN(C)CC2CCCN(CCc3ccc(Cl)cc3)C2)c1OC (stereo unspecified),-21.5%
19,CCOC(=O)c1cc(C#N)c(N2CCCCC2)nc1-c1ccccc1,-4.08%
20,COc1ccc(-c2cnc(SCCNC(=O)c3ccc4c(c3)OCO4)[nH]2)cc1,-13.2%
21,COc1cc(NC(=O)COC(=O)c2ccc([N+](=O)[O-])s2)cc(OC)c1OC,30.9%
22,O=C(COC(=O)C1CCCCC1)Nc1ccc([N+](=O)[O-])cc1,13.8%
